In PMC4242493, “Sequence specificity incompletely defines the genome-wide occupancy of Myc”:
In all, about 33,000 sequences were measured (“normalized occupancy”: median about 0.075, highest 2% from about 0.095 on). The full list was thinned out, with the highest values kept by preference.

These sequences were tested against MaxL homodimer (Homo sapiens, UniProt P61244 1-160) (assay: universal protein-binding microarray (PBM); PBS-based mixture, 10 nM His-tagged protein dimer, 2% milk, 200 ng/uL BSA, 50 ng/uL salmon testes DNA, 0.02% TX-100; detection with Alexa 488 anti-His antibody;; high values mean tight binding). Conditions: protein: recombinant; tags: C-terminal His-tag (pET21a); chain copies: 2; dsDNA, one strand shown.
MaxL homodimer, sequence (P61244 whole entry): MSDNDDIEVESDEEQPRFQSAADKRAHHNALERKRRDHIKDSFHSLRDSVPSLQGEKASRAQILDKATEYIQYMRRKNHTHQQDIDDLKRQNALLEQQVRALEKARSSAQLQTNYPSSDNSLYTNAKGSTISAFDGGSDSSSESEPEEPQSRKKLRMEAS
In short: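 His-tagged protein dimer at 10 nM was bound to Agilent 4 x 44 K 'all 10-mer' universal arrays and detected with 10 ng/μL fluorophore-conjugated anti-His antibody on a GenePix 4400A, giving an intensity per 8-mer. Binding occupancy normalises each intensity to the top-ranked one.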
For GCGCACTA, the binding signal was 0.0726 normalized occupancy. For CATGACCA, the binding signal was 0.0957 normalized occupancy. AGCCACGC gave a binding signal of 0.109 normalized occupancy. For ATGTGATC, the binding signal was 0.0964 normalized occupancy. For GTCACTAA, the binding signal was 0.0757 normalized occupancy. With GATATGGC the binding signal was 0.0846 normalized occupancy. For CAAACGTA, the binding signal was 0.0729 normalized occupancy. AAGTGTGG was tested, and the binding signal was 0.0819 normalized occupancy. For CGCGTGTC, the binding signal was 0.115 normalized occupancy. In the case of GATGCTGC, the binding signal is reported as 0.078 normalized occupancy. Sequence CACAGGTG has a binding signal of 0.0857 normalized occupancy. Work on CATCCCCG yielded a binding signal of 0.0773 normalized occupancy. Work on CCATATGA yielded a binding signal of 0.0926 normalized occupancy. CGTGGTAG gave a binding signal of 0.089 normalized occupancy. For AACGAGTA, the binding signal was 0.077 normalized occupancy. For GAATGGTA, the binding signal was 0.08 normalized occupancy. GCTGACGA showed a binding signal of 0.072 normalized occupancy. CGCATCCG showed a binding signal of 0.0736 normalized occupancy. With CATCATGG the binding signal was 0.0895 normalized occupancy. For AGACATGC, the binding signal was 0.102 normalized occupancy. In the case of ATGATTTA, the binding signal is reported as 0.079 normalized occupancy. Sequence AGGAGACA has a binding signal of 0.084 normalized occupancy. Work on TATGTGCA yielded a binding signal of 0.084 normalized occupancy. With AAACCACG the binding signal was 0.0972 normalized occupancy. Sequence AAGTTCAG has a binding signal of 0.0751 normalized occupancy. In the case of ACTGCACT, the binding signal is reported as 0.0733 normalized occupancy. CATGTCGG was tested, and the binding signal was 0.088 normalized occupancy. For CATACGCG, the binding signal was 0.0762 normalized occupancy. Sequence AGGATGTG has a binding signal of 0.0831 normalized occupancy. GCATGTAA gave a binding signal of 0.0836 normalized occupancy. CCACGCGC was tested, and the binding signal was 0.157 normalized occupancy. For CACATTGG, the binding signal was 0.0977 normalized occupancy. CCCAGTTA showed a binding signal of 0.0735 normalized occupancy. Sequence ACATCGTG has a binding signal of 0.0998 normalized occupancy. For CTGCATGC, the binding signal was 0.1 normalized occupancy. Work on AATCGTTA yielded a binding signal of 0.0761 normalized occupancy. CATCTCAA gave a binding signal of 0.0793 normalized occupancy. For AAGCATCA, the binding signal was 0.076 normalized occupancy. In the case of CCATGGCC, the binding signal is reported as 0.0766 normalized occupancy. For CCCCCGCG, the binding signal was 0.0757 normalized occupancy. ACCCATGG showed a binding signal of 0.0853 normalized occupancy. CACGAGTA was tested, and the binding signal was 0.103 normalized occupancy. Sequence ACATGACC has a binding signal of 0.0952 normalized occupancy. ACGTGAAC showed a binding signal of 0.0842 normalized occupancy. CCATGACC was tested, and the binding signal was 0.0831 normalized occupancy. For CAGCGTGG, the binding signal was 0.129 normalized occupancy. CTGTGCAC gave a binding signal of 0.0869 normalized occupancy. GATGTGAC was tested, and the binding signal was 0.0817 normalized occupancy. CTTTTTGA was tested, and the binding signal was 0.0761 normalized occupancy. In the case of GACATGTA, the binding signal is reported as 0.0884 normalized occupancy. Work on TGCATGCA yielded a binding signal of 0.1 normalized occupancy. Sequence AAGTAGGA has a binding signal of 0.0726 normalized occupancy. GCATGAGA gave a binding signal of 0.0947 normalized occupancy. Work on ATACATGC yielded a binding signal of 0.104 normalized occupancy. With CCAATTCG the binding signal was 0.0738 normalized occupancy. AGGCATGA was tested, and the binding signal was 0.091 normalized occupancy. Sequence ACCGTCCA has a binding signal of 0.0727 normalized occupancy. ACGTGACC gave a binding signal of 0.103 normalized occupancy. Sequence AGTCACAC has a binding signal of 0.0886 normalized occupancy. GGTCTTGA showed a binding signal of 0.0779 normalized occupancy. Work on ACGCGTGG yielded a binding signal of 0.139 normalized occupancy. Work on AAAAGGGA yielded a binding signal of 0.0725 normalized occupancy. Work on CTCATGGC yielded a binding signal of 0.0965 normalized occupancy. Work on AATGCTAG yielded a binding signal of 0.079 normalized occupancy. ATGTCACA showed a binding signal of 0.0852 normalized occupancy. AACGCGTA showed a binding signal of 0.0792 normalized occupancy. Sequence AATAGTAA has a binding signal of 0.0776 normalized occupancy. Sequence AACCACAA has a binding signal of 0.0762 normalized occupancy. In the case of ATCCAGAG, the binding signal is reported as 0.0719 normalized occupancy. For AAGCTACG, the binding signal was 0.0726 normalized occupancy. CTCAATCA was tested, and the binding signal was 0.0801 normalized occupancy. AAACTATT was tested, and the binding signal was 0.0745 normalized occupancy. With TACGCGTA the binding signal was 0.0797 normalized occupancy. Work on CCACGACG yielded a binding signal of 0.0811 normalized occupancy. Sequence TCACGCCA has a binding signal of 0.0851 normalized occupancy. Sequence ATGCTTTC has a binding signal of 0.0842 normalized occupancy. Sequence CGCGTGAA has a binding signal of 0.105 normalized occupancy. With AGCGCATG the binding signal was 0.109 normalized occupancy. ATGTGTGC was tested, and the binding signal was 0.0957 normalized occupancy. Work on GAGTGGAC yielded a binding signal of 0.0761 normalized occupancy. For AGCATGCC, the binding signal was 0.112 normalized occupancy. CTATTAAC was tested, and the binding signal was 0.0779 normalized occupancy. AGCCACGA showed a binding signal of 0.0883 normalized occupancy. AAAGCGTT was tested, and the binding signal was 0.0746 normalized occupancy. In the case of CAGCGCGC, the binding signal is reported as 0.0795 normalized occupancy. In the case of CCATGCAC, the binding signal is reported as 0.0969 normalized occupancy.
